Source: ChEMBL document CHEMBL4513146, “CO-ADD screening of Karazin Kharkiv National University (Ukraine) compounds”
Results with a measured potency or affinity are listed apart.

Experiments:
[1] = test system: Staphylococcus aureus; details: Concentration 32 ug.mL-1;; ASSAY_TEST Inhibition of Bacterial Growth; detection method Absorption (OD600); MEDIA CAMHB; plate type 384well; NBS; CORNING #3640; time 18 hr
[2] = test system: Escherichia coli; details: Concentration 32 ug.mL-1;; ASSAY_TEST Inhibition of Bacterial Growth; detection method Absorption (OD600); MEDIA CAMHB; plate type 384well; NBS; CORNING #3640; time 18 hr

`Cc1ccc(-c2ccc3nn(CC(=O)N4CCN(c5ccc(F)cc5)CC4)c(=O)n3n2)cc1C` showed an Inhibition [1] of -6.93% and an Inhibition [2] of -8.27%.
`COc1cccc(-n2ccn3c(SCc4ccccc4Cl)nnc3c2=O)c1` showed an Inhibition [1] of 8.33% and an Inhibition [2] of -9.75%.
With `COc1ccc(NC(=O)Cn2nc3c(N4CCOCC4)nccn3c2=O)cc1Cl` the Inhibition [1] was 10.11% and the Inhibition [2] was -1.05%.
Work on `CCc1nnc2c(S(=O)(=O)N(Cc3ccc(F)cc3)c3ccc(Cl)cc3)cccn12` yielded an Inhibition [1] of 8.89% and an Inhibition [2] of -2.23%.
`O=C1CCCN1c1ccc(Cn2nc3ccc(-c4ccccc4)nn3c2=O)cc1` was tested, and the Inhibition [1] was -3.3% and the Inhibition [2] was -6.97%.
With `CCOc1ccc(-n2ccn3c(SCC(=O)c4cc(C)c(C)cc4C)nnc3c2=O)cc1` the Inhibition [1] was 7.6% and the Inhibition [2] was -6.02%.
`Cc1cccc(NC(=O)Cn2nc3c4cc(-c5ccc(Cl)cc5)nn4ccn3c2=O)c1` was tested, and the Inhibition [1] was 3.19% and the Inhibition [2] was -7.53%.
In the case of `O=C(Cn1nc2c(SCc3ccccc3)nccn2c1=O)NCc1ccc(Cl)cc1`, the Inhibition [1] is reported as -0.34% and the Inhibition [2] is reported as -19.62%.
Compound `CCOc1ccc(C(=O)CSc2nnc3c(=O)n(-c4cccc(OC)c4)ccn23)cc1` has an Inhibition [1] of 5.74% and an Inhibition [2] of -13.86%.
With `COc1cccc(-n2ccn3c(SCC(=O)c4ccc(C)cc4)nnc3c2=O)c1` the Inhibition [1] was 8.57% and the Inhibition [2] was -9.45%.
`CCCCOc1ccc(-c2cc3c4nnc(SCC(=O)Nc5c(C)cccc5CC)n4ccn3n2)cc1` gave an Inhibition [1] of -40.6% and an Inhibition [2] of -38.25%.
For `Cc1ccc(-c2ccc3nn(Cc4ccc(F)cc4Cl)c(=O)n3n2)cc1C`, the Inhibition [1] was 8.63% and the Inhibition [2] was -0.58%.
`COc1ccc(-c2cc3c4nnc(SCC(=O)Nc5ccccc5F)n4ccn3n2)cc1` was tested, and the Inhibition [1] was -1.6% and the Inhibition [2] was -2.74%.
Compound `CC1CCCN(c2nccn3c(=O)n(CC(=O)Nc4ccc(Br)cc4F)nc23)C1` (stereo not drawn) has an Inhibition [1] of 12.44% and an Inhibition [2] of 0.2%.
Work on `O=C(CSc1nnc2c(=O)n(-c3ccc(F)c(F)c3)ccn12)c1cccc(Cl)c1` yielded an Inhibition [1] of 13.4% and an Inhibition [2] of -3.45%.
Work on `Cc1ccc(-c2cc3c4nn(CC(=O)Nc5cc(Cl)ccc5C)c(=O)n4ccn3n2)cc1C` yielded an Inhibition [1] of 2.42% and an Inhibition [2] of -7.74%.
Work on `COc1ccc(NC(=O)C(C)Sc2nnc3c(=O)n(-c4ccc(C)c(C)c4)ccn23)cc1` (stereo not drawn) yielded an Inhibition [1] of 7% and an Inhibition [2] of -4.16%.
`Cc1ccc(N(Cc2ccc(F)cc2)S(=O)(=O)c2ccc3nnc(C)n3c2)cc1` was tested, and the Inhibition [1] was 0.5% and the Inhibition [2] was -5.57%.
`CCCCN(C)C(=O)CSc1nnc2c(=O)n(Cc3ccc(F)cc3)ccn12` gave an Inhibition [1] of 7.74% and an Inhibition [2] of -2.27%.
`COc1cccc(-n2ccn3c(SCC(=O)Nc4ccc(Br)cc4)nnc3c2=O)c1` gave an Inhibition [1] of -2.74% and an Inhibition [2] of -7.77%.
`Cc1ccc(Sc2nccn3c(=O)n(CC(=O)Nc4cccc(Cl)c4)nc23)c(C)c1` was tested, and the Inhibition [1] was 9.86% and the Inhibition [2] was -3.61%.
In the case of `CCc1ccccc1Sc1nccn2c(=O)n(CC(=O)N3CCN(c4ccccc4)CC3)nc12`, the Inhibition [1] is reported as -10.72% and the Inhibition [2] is reported as -11.22%.
`O=C(Cn1nc2c3cc(-c4ccc(Cl)cc4)nn3ccn2c1=O)Nc1ccc(F)cc1` was tested, and the Inhibition [1] was 7.29% and the Inhibition [2] was 4.85%.
Compound `COc1ccc(CNC(=O)CCc2nnc3c4cc(-c5ccc(Cl)cc5)nn4ccn23)cc1OC` has an Inhibition [1] of 3.74% and an Inhibition [2] of 1.66%.
`CCc1ccc(N(Cc2cccc(C)c2)S(=O)(=O)c2cccn3c(C)nnc23)cc1` showed an Inhibition [1] of -11.31% and an Inhibition [2] of 0.34%.
`CCc1cccc(NC(=O)Cn2nc3ccc(SC4CCCCC4)nn3c2=O)c1` gave an Inhibition [1] of 13.65% and an Inhibition [2] of -0.36%.
With `COc1ccc(NC(=O)c2ccc3nn(CC(=O)Nc4ccccc4C(F)(F)F)c(=O)n3c2)cc1` the Inhibition [1] was 9.89% and the Inhibition [2] was -3.73%.
For `CCc1ccccc1NC(=O)Cn1nc2n(C)c(=O)c3c(c(-c4ccccc4)cn3C)n2c1=O`, the Inhibition [1] was 6.44% and the Inhibition [2] was -11.71%.
`CC(C)(C)NC(=O)Cn1nc2n(Cc3cccs3)c(=O)c3sccc3n2c1=O` showed an Inhibition [1] of -26.19% and an Inhibition [2] of -5.05%.
`COc1ccc(-c2cc3c4nnc(SCC(=O)Nc5cccc(C)c5C)n4ccn3n2)cc1` gave an Inhibition [1] of -11.43% and an Inhibition [2] of -10.61%.
In the case of `Cc1ccc(NC(=O)Cn2c(=O)c3nnc(C(C)C)n3c3ccccc32)c(C)c1`, the Inhibition [1] is reported as 15.48% and the Inhibition [2] is reported as 8.06%.
`CCc1ccc(Cn2c(=O)c3sccc3n3c(SCc4cccc(C(F)(F)F)c4)nnc23)cc1` gave an Inhibition [1] of 5.26% and an Inhibition [2] of -0.8%.
`N#Cc1cccc(NC(=O)CSc2nnc3c4cc(-c5ccc(F)cc5)nn4ccn23)c1` was tested, and the Inhibition [1] was 11.69% and the Inhibition [2] was -2.69%.
`O=C(Cn1nc2c(N3CCOCC3)nccn2c1=O)Nc1ccccc1Br` showed an Inhibition [1] of 17.91% and an Inhibition [2] of 6.7%.
`COc1ccc(N2CCN(C(=O)Cn3nc4ccc(-c5ccc(Cl)cc5)nn4c3=O)CC2)cc1` was tested, and the Inhibition [1] was 9.33% and the Inhibition [2] was -1.38%.
`CCOc1ccc(-n2ccn3c(SCC(=O)c4ccc(C)cc4C)nnc3c2=O)cc1` showed an Inhibition [1] of 6.78% and an Inhibition [2] of -6.14%.
`Cc1cccc(CN(c2cccc(F)c2)S(=O)(=O)c2ccc3nncn3c2)c1` gave an Inhibition [1] of -2.24% and an Inhibition [2] of -9.18%.
`CCc1nnc2c(SCC(=O)Nc3ccc(OC)c(Cl)c3)nc3ccccc3n12` was tested, and the Inhibition [1] was 9.23% and the Inhibition [2] was 5.47%.
`Cc1cccc(N(Cc2ccccc2F)S(=O)(=O)c2ccc3nncn3c2)c1` gave an Inhibition [1] of -3.86% and an Inhibition [2] of -5.15%.
With `COc1ccc(N2CCN(C(=O)Cn3nc4ccc(S(=O)(=O)C(C)(C)C)nn4c3=O)CC2)cc1` the Inhibition [1] was 12.76% and the Inhibition [2] was 0.99%.
With `COc1ccccc1Cn1c(=O)c2sccc2n2c(=O)n(Cc3cccc(C)c3)nc12` the Inhibition [1] was 10.55% and the Inhibition [2] was 0.66%.
Work on `Cc1nnc2ccc(S(=O)(=O)N(Cc3ccccc3F)c3cc(F)cc(F)c3)cn12` yielded an Inhibition [1] of -3.63% and an Inhibition [2] of -18.18%.
For `Cc1nnc2ccc(S(=O)(=O)N(Cc3ccc(Cl)cc3)c3cccc(F)c3)cn12`, the Inhibition [1] was 2.65% and the Inhibition [2] was -4.46%.
`Cc1ccc(NC(=O)Cn2nc3ccc(-c4ccc(Cl)cc4)nn3c2=O)cc1` was tested, and the Inhibition [1] was 0.77% and the Inhibition [2] was -0.85%.
Compound `COc1ccc(NC(=O)Cn2nc3c(N4CCCC(C)C4)nccn3c2=O)cc1OC` (stereo not drawn) has an Inhibition [1] of -18.12% and an Inhibition [2] of -13.91%.
With `Cc1ccc(Cn2c(=O)c3ccccc3n3c(=O)n(CC#N)nc23)cc1` the Inhibition [1] was 3.14% and the Inhibition [2] was -7.28%.
Work on `Cc1ccc(NC(=O)CSc2nnc3ccc(C(=O)Nc4cccc(F)c4)cn23)c(C)c1` yielded an Inhibition [1] of 12.19% and an Inhibition [2] of -1.6%.
In the case of `Cc1nnc2c(SCC(=O)Nc3ccc(Br)cc3F)nc3ccccc3n12`, the Inhibition [1] is reported as 1.94% and the Inhibition [2] is reported as -10.05%.
In the case of `COc1cccc(NC(=O)Cn2nc3ccc(SCc4ccc(Cl)cc4)nn3c2=O)c1`, the Inhibition [1] is reported as -4.03% and the Inhibition [2] is reported as 0.27%.
